Test results reported in PubChem BioAssay AID2544 (Sanford-Burnham Center for Chemical Genomics, 2010).
Hit rate of the full screen: of about 330,000 compounds, about 390 (0.12%) were called active. Only a selection was taken, and actives are over-represented in it overall. Values without a mark were called inactive.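 How the source made its calls: active means inhibition reaching a set limit with compound at 10 µM in the primary screen (cut at about 35% in these data); inactive means the rest.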

These compounds were tested against Intestinal-type alkaline phosphatase (Homo sapiens) (UniProt P09923) (assay: blockers of intestinal alkaline phosphatase activity – biochemical, luminescence, uHTS, primary screen (AID 2544;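 further: plate controls were DMSO wells with enzyme for no effect and no-enzyme buffer wells for full effect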)). Settings: purified IAP, CDP-Star luminescence, 30 min; at 10 µM; hits give high values.
Chain of Intestinal-type alkaline phosphatase (Homo sapiens) (P09923 whole entry, looked up): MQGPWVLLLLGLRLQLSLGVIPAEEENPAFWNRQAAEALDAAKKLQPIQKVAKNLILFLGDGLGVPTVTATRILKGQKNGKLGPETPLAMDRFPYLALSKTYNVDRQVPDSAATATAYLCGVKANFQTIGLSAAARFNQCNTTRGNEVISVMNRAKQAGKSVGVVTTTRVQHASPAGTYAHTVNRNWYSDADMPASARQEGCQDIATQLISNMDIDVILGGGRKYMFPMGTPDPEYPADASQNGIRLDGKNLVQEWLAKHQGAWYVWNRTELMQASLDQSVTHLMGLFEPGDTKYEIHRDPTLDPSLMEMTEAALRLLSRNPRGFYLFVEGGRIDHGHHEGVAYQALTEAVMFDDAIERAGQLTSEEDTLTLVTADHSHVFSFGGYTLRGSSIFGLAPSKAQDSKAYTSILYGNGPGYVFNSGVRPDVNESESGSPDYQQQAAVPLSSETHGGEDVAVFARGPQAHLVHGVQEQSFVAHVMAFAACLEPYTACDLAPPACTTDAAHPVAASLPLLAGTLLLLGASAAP

SMILES	inhibition
CCOCCc1c(O)[nH]c(=S)[nH]c1=O	7.2%
CN(c1ccccc1)c1ccc([N+](=O)[O-])c2nonc12	45.8% (active)
Cc1ccc2c(c1)=C/C(=C\c1c(O)[nH]c(=O)[nH]c1=O)C(=O)N=2	-9.3%
O=C(OCCN1CCOCC1)C1(c2ccccc2)CCCC1	-11.7%
O=C1N=c2ccccc2=C/C1=C\c1c(O)[nH]c(=S)[nH]c1=O	-13%
Cc1ccc2c(c1)C1CN(C)CCC1N2C(=O)Cn1nnc(-c2ccccc2F)n1 (stereo not given)	-5.5%
COc1ccccc1N=Nc1c(O)[nH]c(=S)[nH]c1=O	37.5% (active)
COc1ccc(-n2c(O)c(C(C)=Nc3ccc4c(c3)CCC4)c(=O)[nH]c2=O)cc1	-16.1%
COc1ccc(NC(=O)c2cn(CCC#N)nc2-c2ccc([N+](=O)[O-])cc2)cc1	1.2%
CCN(CC)c1ccc([N+](=O)[O-])c2cccnc12	26.2%
